Data on 15 molecules can be found in PubChem BioAssay (NCI).

Compounds without any hit were thinned out: in the full panel of roughly 79,000, 15% have a hit. Values without a mark were called inactive. The source made the active and inactive calls. Rule as the data show it: active = growth inhibition above about 70%; inactive = the rest.

The assay in a line: NCI Yeast Anticancer Drug Screen. Data for the rad50 strain (AID 155).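 Also: 0% = growth of vehicle-only cultures of the same strain.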 The settings on record: S. cerevisiae rad50 strain growth inhibition; at 5.0 µM (retest, dose inferred, filed as 0.5); stronger effect = higher value. The gist of the method: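 DNA repair mutant yeast, compound exposure, growth read-out; inhibition is taken relative to vehicle.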
With `COc1ccc(C(=O)[O][Sn]([c]2ccccc2)([c]2ccccc2)[c]2ccccc2)c(OC)c1OC`, the growth inhibition is 100% (active).

For the molecule `CCC(CC)C1(C(=O)OCCN(CC)CC)CCCCC1`, the growth inhibition was 1%.

For `O=C1OC(=O)C2C1C1C(c3ccccc3)=C(c3ccccc3)C2(O)C2C(=O)OC(=O)C12` (stereo not given), the growth inhibition was 25%.

With `C/C(=C/CC1CCC2C3=CCC4CC(O)CCC4(C)C3CCC12C)C(C)C(C)C` (stereo not given), the growth inhibition was 17%.

Regarding `CCC1(CC(=O)O)OCCc2c1[nH]c1c(C)c(Cl)ccc21` (stereo not given), the growth inhibition is 10%.

On to `CN(C)CCCSc1c2ccccc2nc2cccc([N+](=O)[O-])c12`, for which the growth inhibition was 2%.

Consider `CC1OC(OP(=O)(OCc2ccccc2)OCc2ccccc2)C(OC(=O)c2ccccc2)C(OC(=O)c2ccccc2)C1I` (stereo not given), for which the growth inhibition is 50%.

On to `C#CC(CC(C)CC(C)(C)C)NC` (stereo not given), for which the growth inhibition was 2%.

Consider `N#CCCN(CCC#N)Cc1cc(-c2ccccc2)ccc1O`, for which the growth inhibition was 5%.

Consider `Cc1ccc(NC(=O)CCCC(=O)C(C#N)c2ccccc2C)cc1C` (stereo not given), for which the growth inhibition is -5%.

As for `C[C@H]1CC[C@@H]2[C@@H](C)[C@H]3[C@H](C[C@H]4[C@@H]5CC=C6C[C@@H](O)CC[C@]6(C)[C@H]5CC[C@]34C)N2C1`, the growth inhibition is 27%.

Regarding `Cc1nc(-c2ccc(N=Cc3ccc(N(CCOS(C)(=O)=O)CCOS(C)(=O)=O)cc3)cc2)cs1`, the growth inhibition was 1%.

As for `COc1ccc2nc3cccc([N+](=O)[O-])c3c(NCCO)c2c1`, the growth inhibition is 75% (active).

As to `Oc1ccc(C2CCCCC2)cc1`, the growth inhibition is 1%.

As for `CCCCCc1cc(Cl)cc(Cl)c1O`, the growth inhibition was -5%.
